# Source: PubChem BioAssay AID624331 (National Center for Advancing Translational Sciences (NCATS), 2012)
# Inconclusive results are not listed. Calls of active or inactive are those of the source. Calls follow the shape of the dose curve; as a rule, active = well fitted activation curve with a large enough effect; inconclusive = small, poorly fitted or top-dose-only effect; inactive = no such curve, though single readings can be large or run the other way.
# Test: qHTS assay for re-activators of p53 using a Luc reporter: Hit Validation with no p53 Expressed; also: 0% is about no effect
# Details: p53-null cells, luciferase reporter counter-screen; series mostly up to 46.1 µM; activity change, positive = activation: at the top concentration
# How it was run: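 Without p53 expression, cells (1000/well, Opti-MEM + 10% FBS) were exposed 24 h at 37 deg C to compounds in a 1:5 series from 10 mM stock (top 46.1 µM in well). Luminescent signal read 10 min after Amplite addition; actives flag unspecific activation.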
row,SMILES,"activity change, positive = activation"
1,Oc1ccccc1-c1cc(-c2ccccc2)n[nH]1,60.7% (inactive)
2,O=C(c1ccco1)n1c(=S)nc2ccccn21,85.9% (inactive)
3,CC(Sc1nc(N)cc(=O)[nH]1)C(=O)NNC(=O)c1cccc(Cl)c1 (centres undefined),-14.3% (inactive)
4,CC(=O)N1CCC(C(=O)Nc2ccc(S(=O)(=O)NCCc3ccccc3)cc2)CC1,-14.8% (inactive)
5,Cc1ccc(C)c(Oc2cc(NC(=O)CCCn3nc(C)c([N+](=O)[O-])c3C)cc([N+](=O)[O-])c2)c1,-48.2% (inactive)
6,CN1CC(C(=O)Nc2ccc(F)c(Cl)c2)CC1=O (centres undefined),8.28% (inactive)
7,COc1ccccc1C(=O)CC(=O)c1ccccc1,-25.3% (inactive)
8,O=C(Nc1ccc(Cl)cc1C(F)(F)F)c1ccccc1,-19.7% (inactive)
9,Nc1c(C(=O)CSc2ccccn2)c(=O)[nH]c(=O)n1C1CC1,18.4% (inactive)
10,CC(C)N1CCc2c(sc(NC(=S)NC(=O)c3ccccc3)c2C#N)C1,3.16% (inactive)
11,Cc1ccc(-c2nc(-c3cccnc3)no2)c(C)c1,-3.66% (inactive)
12,Cc1cc(N2CCCCC2)n2ncc(-c3ccc(Cl)cc3)c2n1,-11.1% (inactive)
13,CCc1ccc(OCC(=O)NC(NC(=S)Nc2ccccc2C)C(Cl)(Cl)Cl)cc1 (centres undefined),-20.1% (inactive)
14,CC(C)[C@H](NC(=O)c1ccc(Cl)cc1Cl)C(=O)NNc1cccc(C(=O)O)c1,73.4% (inactive)
15,O=C(NCCN1CCCCC1)Nc1cccc(C(F)(F)F)c1,-5.59% (inactive)
16,Cc1cccc(-n2c(O)c(C=Nc3ccccc3N)c(=O)[nH]c2=O)c1,62.1% (inactive)
17,CCOc1ccc(-n2c(SCc3nc(-c4cccs4)no3)nnc2-c2ccncc2)cc1,-28.2% (inactive)
18,O=C(Nc1nc(-c2cccs2)cs1)c1ccc([N+](=O)[O-])o1,-36.5% (inactive)
19,Cc1cc(-c2nnc(SCc3ccccn3)o2)no1,-18% (inactive)
20,Cc1cccc(C)c1NC(=O)CC(NCc1ccco1)C(=O)O (centres undefined),29.3% (inactive)

row,SMILES,"activity change, positive = activation"
1,Nc1nc(-c2ccc([N+](=O)[O-])cc2)cs1,59.8% (inactive)
2,CCc1ccc(C(=O)Nc2nc3ccccc3[nH]2)cc1,-79.2% (inactive)
3,CC(C)(C)c1nnc(SCC(=O)c2ccccc2)n(N)c1=O,-1.02% (inactive)
4,COc1ccc(CNC(=O)NC2CCCCC2)cc1,24.1% (inactive)
5,CC(C)C(=O)NC(c1cccs1)c1cc([N+](=O)[O-])c2cccnc2c1O (centres undefined),-6.46% (inactive)
6,Nc1c(C(=O)c2ccc(Br)cc2)oc2ccccc12,43.6% (inactive)
7,O=C(NC1CC1)c1cccc(NC(=O)c2cn3ccccc3n2)c1,-15.6% (inactive)
8,COC(=O)CSc1nc2cc(OC)ccc2cc1C#N,-10.9% (inactive)
9,CC(=O)Nc1ccc(Nc2cc(C)nc3c(-c4ccccc4)cnn23)cc1,44.9% (inactive)
10,COc1ccc(-n2cc(-c3ccccc3)[nH]c2=S)cc1,10.4% (inactive)
11,CCN1CCN(CC(=O)Nc2nc3ccc(C)cc3s2)CC1,15.7% (inactive)
12,O=C(O)/C=C/c1nc(-c2ccccc2)n2ccccc12,-22.9% (inactive)
13,COCC(C)NC(=O)C1CC(=O)N(c2ccc(C)cc2)C1 (centres undefined),-10.8% (inactive)
14,c1ccc(-c2cn3nc(-c4ccccc4)cnc3n2)cc1,50.2% (inactive)
15,CCOc1ccc(-c2cnc3ccccc3n2)cc1,-34.8% (inactive)
16,CCn1c(=N)n(CCOc2ccc(OC)cc2)c2ccccc21,9.06% (inactive)
17,Nc1nonc1-n1nnc(C(=O)N/N=C/c2ccc(OCc3cccc(Cl)c3)cc2)c1CN1CCCCC1,56.6% (inactive)
18,C/C(Cn1nnc([N+](=O)[O-])n1)=N\NC(=O)c1ccc(C)cc1,-4.96% (inactive)
19,O=C(Nc1nnc(-c2cccs2)o1)c1cccc(Oc2ccccc2)c1,-49.7% (inactive)
